According to PubChem BioAssay (NCATS):
A number with no mark means an inactive call. No rule for the calls is given here.

Each molecule was assayed on HIV-1 nucleocapsid protein NCp7 (binding to TG oligonucleotide) (assay: HIV Nucleocapsid (AID 346;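 also: potency is for inhibitors that block NC binding and lower polarization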)). Conditions: HIV-1 NC / fluorescein-TGTGTGTG probe, fluorescence polarization.
Summary of the method: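 10 nM TG4xF probe with 100 nM nucleocapsid protein in high-salt Hepes pH 7.5 (250mM NaCl) containing 1uM ZnCl2 and reducing agents. Compound inhibition of binding was read as fluorescein polarization after 1 hr at room temperature.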
Potency is read from the fitted curve at half-maximal effect.

Structure (SMILES) | Potency
CN(Cc1ccco1)c1ncnc2ccc(-c3ccccc3Cl)cc12 | > 20 µM
Cn1cccc1C(=O)N1CCC[C@@]2(CCN(Cc3ccccc3)C2)C1 | > 20 µM
N#Cc1cccc(-c2nccc(NCc3ccccc3)n2)c1 | > 20 µM
COCCn1c(=O)c(-c2ccc(OC)cc2)nc2cnc(Nc3ccccc3)nc21 | > 20 µM
COCC(=O)N1CCC[C@@]2(CCN(C(=O)Nc3cccc(C#N)c3)C2)C1 | > 20 µM
CC(=O)N1CCC2(CCCN(Cc3cc(C(F)(F)F)cc(C(F)(F)F)c3)C2)CC1 | > 20 µM
O=C(Nc1ccccc1)N1CCCC2(CCN(C(=O)c3ccco3)CC2)C1 | > 20 µM
COc1ccc(NC(=O)N2CC3(CCNCC3)C2)cc1 | > 20 µM
CCNc1ncc2nc(-c3ccc(F)cc3)c(=O)n(CCOC)c2n1 | > 4 µM
N#CCCn1c(=O)cnc2cnc(N3CCOCC3)nc21 | > 20 µM
O=c1c(-c2ccc(F)cc2)nc2cnc(Nc3ccccc3)nc2n1C1CC1 | > 20 µM
Cn1cc(-c2nc3cnc(Oc4ccccc4)nc3n(C)c2=O)c2ccccc21 | > 20 µM
CCNc1ncc2nc(-c3ccc(F)cc3)c(=O)n(C)c2n1 | > 20 µM
COc1ccccc1-c1ccc2ncnc(N3CCNCC3)c2c1 | > 20 µM
CS(=O)(=O)Nc1cccc(-c2nc(NCc3cccs3)c3ccccc3n2)c1 | > 20 µM
